Experimental data from the supplement of paper PMC11732987, “Enantioselective OTUD7B fragment discovery through chemoproteomics screening and high-throughput optimisation” (Communications Chemistry, 2025).

Key:
Test in all cases: log2 ratio of Biotin-Ahx-Ub-VS probe labelling (fragment/DMSO); higher = less target engagement (more negative = stronger competition), active = hit call of the paper (q ≤ 0.05, log2 ratio ≤ -1)
Conditions in all cases: compound concentration: 200 uM; treatment time: 3 h
[1] = molecular target: USP34 (UniProt Q70CQ2)
Chain of USP34 (Q70CQ2 whole entry, the tested form may be a part): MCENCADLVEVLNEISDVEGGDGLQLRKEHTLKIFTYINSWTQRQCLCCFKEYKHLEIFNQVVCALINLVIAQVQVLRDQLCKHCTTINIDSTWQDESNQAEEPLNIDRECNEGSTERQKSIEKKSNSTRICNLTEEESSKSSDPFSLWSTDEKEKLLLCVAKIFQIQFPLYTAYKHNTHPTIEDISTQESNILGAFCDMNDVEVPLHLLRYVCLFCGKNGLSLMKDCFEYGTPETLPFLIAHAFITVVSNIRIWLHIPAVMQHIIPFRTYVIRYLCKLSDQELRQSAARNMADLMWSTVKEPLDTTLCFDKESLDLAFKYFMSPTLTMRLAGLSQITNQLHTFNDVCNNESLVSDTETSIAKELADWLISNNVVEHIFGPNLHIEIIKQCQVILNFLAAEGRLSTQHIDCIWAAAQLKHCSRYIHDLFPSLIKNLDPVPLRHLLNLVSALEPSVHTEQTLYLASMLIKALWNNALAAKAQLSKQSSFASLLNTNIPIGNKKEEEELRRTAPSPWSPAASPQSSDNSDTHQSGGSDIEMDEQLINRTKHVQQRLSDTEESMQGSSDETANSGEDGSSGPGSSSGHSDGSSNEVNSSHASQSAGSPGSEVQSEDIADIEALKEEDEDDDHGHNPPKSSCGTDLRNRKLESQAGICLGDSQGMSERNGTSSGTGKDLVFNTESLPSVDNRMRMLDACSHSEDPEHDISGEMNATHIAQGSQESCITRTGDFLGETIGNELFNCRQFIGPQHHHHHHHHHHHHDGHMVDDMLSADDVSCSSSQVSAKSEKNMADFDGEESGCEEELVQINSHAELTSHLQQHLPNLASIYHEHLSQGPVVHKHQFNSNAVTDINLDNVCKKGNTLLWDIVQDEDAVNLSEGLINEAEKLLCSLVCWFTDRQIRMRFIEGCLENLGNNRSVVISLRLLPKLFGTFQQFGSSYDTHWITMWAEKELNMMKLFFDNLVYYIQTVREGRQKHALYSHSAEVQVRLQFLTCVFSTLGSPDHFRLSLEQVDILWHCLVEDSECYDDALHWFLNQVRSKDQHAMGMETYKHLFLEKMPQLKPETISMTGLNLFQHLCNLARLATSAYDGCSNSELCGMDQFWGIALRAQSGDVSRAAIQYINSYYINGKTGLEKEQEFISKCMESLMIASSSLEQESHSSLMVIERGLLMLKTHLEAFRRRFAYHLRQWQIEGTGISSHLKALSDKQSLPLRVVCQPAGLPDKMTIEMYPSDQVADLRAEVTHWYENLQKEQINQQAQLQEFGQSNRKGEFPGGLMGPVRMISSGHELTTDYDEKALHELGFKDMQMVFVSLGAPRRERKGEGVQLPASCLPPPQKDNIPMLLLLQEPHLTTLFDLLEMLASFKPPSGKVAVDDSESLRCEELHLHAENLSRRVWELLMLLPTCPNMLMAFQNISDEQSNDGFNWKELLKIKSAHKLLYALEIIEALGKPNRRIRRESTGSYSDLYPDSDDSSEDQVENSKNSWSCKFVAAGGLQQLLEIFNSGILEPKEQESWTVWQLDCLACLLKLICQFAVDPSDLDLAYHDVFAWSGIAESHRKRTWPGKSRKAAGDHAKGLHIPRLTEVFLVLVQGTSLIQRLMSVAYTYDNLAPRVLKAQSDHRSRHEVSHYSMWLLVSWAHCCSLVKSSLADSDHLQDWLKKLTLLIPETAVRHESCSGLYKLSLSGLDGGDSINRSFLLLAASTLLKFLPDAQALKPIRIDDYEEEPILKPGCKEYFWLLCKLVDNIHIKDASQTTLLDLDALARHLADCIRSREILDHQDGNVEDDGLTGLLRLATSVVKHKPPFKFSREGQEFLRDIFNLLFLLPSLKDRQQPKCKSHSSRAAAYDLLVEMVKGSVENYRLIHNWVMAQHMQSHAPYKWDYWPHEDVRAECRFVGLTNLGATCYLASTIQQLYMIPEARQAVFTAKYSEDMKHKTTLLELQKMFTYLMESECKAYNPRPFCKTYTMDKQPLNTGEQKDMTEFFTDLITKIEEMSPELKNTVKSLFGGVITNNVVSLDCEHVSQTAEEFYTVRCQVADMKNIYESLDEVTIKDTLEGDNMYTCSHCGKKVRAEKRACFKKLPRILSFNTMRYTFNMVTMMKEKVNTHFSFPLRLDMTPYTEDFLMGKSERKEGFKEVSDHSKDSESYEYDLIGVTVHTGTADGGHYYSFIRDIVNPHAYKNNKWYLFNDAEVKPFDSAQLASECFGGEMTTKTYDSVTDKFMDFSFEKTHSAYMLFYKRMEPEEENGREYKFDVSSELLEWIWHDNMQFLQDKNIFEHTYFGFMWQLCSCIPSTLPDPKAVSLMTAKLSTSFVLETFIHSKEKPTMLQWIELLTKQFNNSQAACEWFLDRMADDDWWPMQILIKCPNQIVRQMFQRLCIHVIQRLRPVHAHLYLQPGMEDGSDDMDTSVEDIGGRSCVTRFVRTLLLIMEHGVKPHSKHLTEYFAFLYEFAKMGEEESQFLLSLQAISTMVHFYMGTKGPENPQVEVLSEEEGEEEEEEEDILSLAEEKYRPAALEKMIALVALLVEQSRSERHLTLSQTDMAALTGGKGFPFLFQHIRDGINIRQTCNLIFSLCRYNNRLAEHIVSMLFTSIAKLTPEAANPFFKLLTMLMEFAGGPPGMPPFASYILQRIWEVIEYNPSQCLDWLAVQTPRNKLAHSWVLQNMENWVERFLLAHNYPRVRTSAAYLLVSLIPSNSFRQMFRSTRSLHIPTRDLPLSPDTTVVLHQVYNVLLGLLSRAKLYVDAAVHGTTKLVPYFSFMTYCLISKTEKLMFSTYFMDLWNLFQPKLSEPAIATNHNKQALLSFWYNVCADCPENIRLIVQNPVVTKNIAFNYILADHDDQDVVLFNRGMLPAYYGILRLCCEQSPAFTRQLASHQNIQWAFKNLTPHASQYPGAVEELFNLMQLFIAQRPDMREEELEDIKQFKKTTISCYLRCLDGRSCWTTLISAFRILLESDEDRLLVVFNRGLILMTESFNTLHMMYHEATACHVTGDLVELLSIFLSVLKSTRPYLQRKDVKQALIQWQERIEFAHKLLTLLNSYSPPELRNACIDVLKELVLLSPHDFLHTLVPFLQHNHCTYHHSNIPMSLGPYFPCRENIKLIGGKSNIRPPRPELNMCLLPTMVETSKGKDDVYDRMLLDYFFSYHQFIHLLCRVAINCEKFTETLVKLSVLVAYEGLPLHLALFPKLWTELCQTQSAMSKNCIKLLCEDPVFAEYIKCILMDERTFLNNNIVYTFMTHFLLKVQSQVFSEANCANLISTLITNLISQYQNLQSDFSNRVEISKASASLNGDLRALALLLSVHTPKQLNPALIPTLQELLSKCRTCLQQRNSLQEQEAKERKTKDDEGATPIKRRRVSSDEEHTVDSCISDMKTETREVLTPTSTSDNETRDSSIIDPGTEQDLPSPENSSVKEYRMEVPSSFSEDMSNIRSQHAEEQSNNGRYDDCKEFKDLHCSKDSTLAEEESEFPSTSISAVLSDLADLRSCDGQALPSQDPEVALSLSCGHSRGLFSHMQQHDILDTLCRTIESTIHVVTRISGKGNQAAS
Summary of the method: (§1)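 Labelling with Biotin-Ahx-Ub-VS (0.5 µM final, 1 h) followed a 3 h triplicate treatment of HEK293T lysate (495 µg per sample, Tris/CHAPS/IGEPAL buffer with protease inhibitors) with fragment at 200 µM or vehicle. Labelled DUBs were NeutrAvidin-enriched, digested with LysC and trypsin, and run by diaPASEF LC-MS/MS. The values, average log2 fragment/vehicle ratios by unpaired t-test, come from global-median-normalised Spectronaut label-free quantities. Proteins with ≥2 unique peptides were used.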

[2] = molecular target: T1, USP36 (UniProt Q9P275)
T1 sequence (whole entry): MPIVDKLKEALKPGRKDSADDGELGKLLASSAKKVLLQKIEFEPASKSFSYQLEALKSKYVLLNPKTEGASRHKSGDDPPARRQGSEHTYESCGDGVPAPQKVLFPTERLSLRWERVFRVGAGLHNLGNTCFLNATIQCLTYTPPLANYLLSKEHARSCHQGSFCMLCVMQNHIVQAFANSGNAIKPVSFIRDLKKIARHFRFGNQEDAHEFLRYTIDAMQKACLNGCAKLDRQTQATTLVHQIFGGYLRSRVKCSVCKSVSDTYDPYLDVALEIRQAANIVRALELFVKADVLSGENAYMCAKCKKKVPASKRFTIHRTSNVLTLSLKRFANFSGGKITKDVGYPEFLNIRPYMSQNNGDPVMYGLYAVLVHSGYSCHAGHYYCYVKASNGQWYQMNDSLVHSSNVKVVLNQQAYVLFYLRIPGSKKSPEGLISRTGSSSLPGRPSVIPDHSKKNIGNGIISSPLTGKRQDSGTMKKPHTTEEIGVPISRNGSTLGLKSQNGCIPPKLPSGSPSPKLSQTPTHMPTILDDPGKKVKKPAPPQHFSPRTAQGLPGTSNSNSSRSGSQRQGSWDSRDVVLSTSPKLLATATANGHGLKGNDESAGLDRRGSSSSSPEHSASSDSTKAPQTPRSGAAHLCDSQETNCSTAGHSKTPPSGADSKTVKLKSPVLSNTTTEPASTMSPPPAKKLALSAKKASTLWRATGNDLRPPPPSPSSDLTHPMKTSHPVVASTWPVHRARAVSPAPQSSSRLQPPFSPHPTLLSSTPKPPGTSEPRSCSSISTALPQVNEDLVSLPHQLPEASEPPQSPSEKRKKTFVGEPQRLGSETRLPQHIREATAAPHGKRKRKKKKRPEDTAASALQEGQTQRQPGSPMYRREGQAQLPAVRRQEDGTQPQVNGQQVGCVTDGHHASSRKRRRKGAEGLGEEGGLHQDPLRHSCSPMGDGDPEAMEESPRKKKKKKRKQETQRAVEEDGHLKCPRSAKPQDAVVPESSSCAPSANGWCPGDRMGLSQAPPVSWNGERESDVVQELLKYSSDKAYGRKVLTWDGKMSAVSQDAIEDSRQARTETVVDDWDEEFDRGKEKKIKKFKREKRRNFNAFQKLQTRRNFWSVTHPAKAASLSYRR
Summary of the method: as §1

[3] = molecular target: T2, USP38 (UniProt Q8NB14)
T2 sequence (whole entry): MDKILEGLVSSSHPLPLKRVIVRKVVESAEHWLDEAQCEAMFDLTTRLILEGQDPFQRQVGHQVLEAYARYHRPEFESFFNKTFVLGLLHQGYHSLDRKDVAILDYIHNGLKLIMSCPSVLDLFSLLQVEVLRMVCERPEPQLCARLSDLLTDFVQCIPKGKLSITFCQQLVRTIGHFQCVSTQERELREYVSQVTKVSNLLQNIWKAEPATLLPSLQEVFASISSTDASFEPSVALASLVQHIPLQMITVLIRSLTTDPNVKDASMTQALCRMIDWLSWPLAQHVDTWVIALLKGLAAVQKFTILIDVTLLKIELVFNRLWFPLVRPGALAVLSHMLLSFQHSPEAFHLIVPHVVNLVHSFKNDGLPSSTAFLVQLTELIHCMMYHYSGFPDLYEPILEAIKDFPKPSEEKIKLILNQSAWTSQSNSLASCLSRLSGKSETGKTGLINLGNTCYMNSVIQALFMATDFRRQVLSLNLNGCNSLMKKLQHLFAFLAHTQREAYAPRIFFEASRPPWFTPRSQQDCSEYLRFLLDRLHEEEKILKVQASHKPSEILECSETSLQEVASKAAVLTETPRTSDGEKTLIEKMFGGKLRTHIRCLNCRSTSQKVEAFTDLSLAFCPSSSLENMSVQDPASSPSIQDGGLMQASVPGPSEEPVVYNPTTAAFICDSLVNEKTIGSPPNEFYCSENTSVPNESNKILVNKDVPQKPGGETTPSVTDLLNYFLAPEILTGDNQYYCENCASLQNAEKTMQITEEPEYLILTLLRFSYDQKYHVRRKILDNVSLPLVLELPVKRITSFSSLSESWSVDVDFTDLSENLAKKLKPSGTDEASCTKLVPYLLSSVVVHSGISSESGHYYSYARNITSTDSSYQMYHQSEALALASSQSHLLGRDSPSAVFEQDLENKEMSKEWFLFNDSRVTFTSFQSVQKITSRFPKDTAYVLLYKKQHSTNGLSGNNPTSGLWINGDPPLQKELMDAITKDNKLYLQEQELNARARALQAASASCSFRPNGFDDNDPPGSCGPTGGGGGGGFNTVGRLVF
Summary of the method: as §1

[4] = molecular target: T3, USP39 (UniProt Q53GS9)
T3 sequence (whole entry): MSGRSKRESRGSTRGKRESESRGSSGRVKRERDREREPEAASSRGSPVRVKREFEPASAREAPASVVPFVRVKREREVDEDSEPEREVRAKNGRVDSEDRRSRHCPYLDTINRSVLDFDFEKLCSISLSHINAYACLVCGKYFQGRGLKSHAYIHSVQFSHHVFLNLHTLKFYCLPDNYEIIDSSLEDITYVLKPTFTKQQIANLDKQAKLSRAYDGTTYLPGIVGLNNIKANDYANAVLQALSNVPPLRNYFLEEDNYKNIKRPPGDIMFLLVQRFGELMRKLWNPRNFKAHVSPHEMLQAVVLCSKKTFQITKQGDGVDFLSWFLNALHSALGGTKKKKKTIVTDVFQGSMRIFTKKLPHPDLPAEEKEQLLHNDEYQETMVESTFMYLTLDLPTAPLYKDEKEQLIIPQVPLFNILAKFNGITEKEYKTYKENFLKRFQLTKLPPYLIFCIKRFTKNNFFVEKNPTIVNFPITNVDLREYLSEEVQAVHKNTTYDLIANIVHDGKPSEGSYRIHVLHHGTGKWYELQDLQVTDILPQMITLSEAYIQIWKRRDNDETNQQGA
Summary of the method: as §1

[5] = molecular target: T4, USP4 (UniProt Q13107)
T4 sequence (whole entry): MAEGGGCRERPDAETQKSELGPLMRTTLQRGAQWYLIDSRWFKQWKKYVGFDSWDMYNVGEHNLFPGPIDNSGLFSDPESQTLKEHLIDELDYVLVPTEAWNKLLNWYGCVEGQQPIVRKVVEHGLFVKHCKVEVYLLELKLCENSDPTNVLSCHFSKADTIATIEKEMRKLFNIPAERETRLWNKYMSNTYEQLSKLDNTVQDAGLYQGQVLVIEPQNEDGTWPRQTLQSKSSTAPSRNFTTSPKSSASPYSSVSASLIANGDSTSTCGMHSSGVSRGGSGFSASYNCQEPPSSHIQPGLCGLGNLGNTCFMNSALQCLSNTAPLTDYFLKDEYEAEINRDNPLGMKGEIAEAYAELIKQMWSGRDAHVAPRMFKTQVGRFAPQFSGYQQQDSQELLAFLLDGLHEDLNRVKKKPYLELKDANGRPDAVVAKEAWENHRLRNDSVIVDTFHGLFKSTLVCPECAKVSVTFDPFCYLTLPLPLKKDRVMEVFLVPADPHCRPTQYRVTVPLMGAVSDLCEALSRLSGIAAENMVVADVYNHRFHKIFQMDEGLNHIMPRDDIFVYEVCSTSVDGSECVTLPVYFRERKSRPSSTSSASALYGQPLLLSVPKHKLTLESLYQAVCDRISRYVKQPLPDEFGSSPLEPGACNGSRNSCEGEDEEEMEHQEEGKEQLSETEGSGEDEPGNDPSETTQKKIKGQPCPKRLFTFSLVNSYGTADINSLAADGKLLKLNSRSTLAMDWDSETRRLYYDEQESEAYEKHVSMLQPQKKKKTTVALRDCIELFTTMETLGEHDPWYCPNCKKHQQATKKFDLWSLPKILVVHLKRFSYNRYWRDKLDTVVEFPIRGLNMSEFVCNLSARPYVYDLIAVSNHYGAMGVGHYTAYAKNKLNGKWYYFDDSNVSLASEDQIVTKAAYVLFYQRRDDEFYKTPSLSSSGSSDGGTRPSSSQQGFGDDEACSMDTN
Summary of the method: as §1

Measured: log2 ratio of Biotin-Ahx-Ub-VS probe labelling

COc1ccc(C2CCCN2C(=O)CCl)c(OC)c1 (stereo not given)
inactive: [1] -0.0529 | [2] -0.129 | [3] -0.231 | [4] 0.128 | [5] -0.347
